Measurements taken from PMC5540273 (PLoS ONE, 2017).
Where two headings read alike, the source gives them in different places.

Columns and labels:
Conditions in all cases: n = 1
CAMKK2 = test system: CAMKK2
CASK = test system: CASK
CDC2L1 = test system: T1, CDC2L1
T1 construct: gene CDK11B

CDC2L2 = test system: CDC2L2
CDC2L5 = test system: T2, CDC2L5
T2 construct: gene CDK13

CDK11 = test system: T3, CDK11
T3 construct: gene CDK19

CDK2 = test system: CDK2
CDK3 = test system: CDK3
CDK4-cyclinD1 = test system: CDK4-cyclinD1
CDK4-cyclinD3 = test system: CDK4-cyclinD3
[1] = concentration: 1 μM, replicates: in singlicate
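Also: KINOMEscan kinase panel screen.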

SMILES	%Inh (CAMKK2; [1]) [%]	%Inh (CASK; [1]) [%]	%Inh (CDC2L1; [1]) [%]	%Inh (CDC2L2; [1]) [%]	%Inh (CDC2L5; [1]) [%]	%Inh (CDK11; [1]) [%]	%Inh (CDK2; [1]) [%]	%Inh (CDK3; [1]) [%]	%Inh (CDK4-cyclinD1; [1]) [%]	%Inh (CDK4-cyclinD3; [1]) [%]	%Inh (CAMKK2; 1 µM) [%]	%Inh (CASK; 1 µM) [%]	%Inh (CDC2L1; 1 µM) [%]	%Inh (CDC2L2; 1 µM) [%]	%Inh (CDC2L5; 1 µM) [%]	%Inh (CDK11; 1 µM) [%]	%Inh (CDK2; 1 µM) [%]	%Inh (CDK3; 1 µM) [%]	%Inh (CDK4-cyclinD1; 1 µM) [%]	%Inh (CDK4-cyclinD3; 1 µM) [%]
COc1cc(Nc2nccc(N3CCC(NC(=O)Nc4cc(C)ccc4C)C3)n2)cc(OC)c1OC (centres unmarked) [GSK1379762]	0	42	0	0	0	17	0	15	0	0	–	–	–	–	–	–	–	–	–	–
O=C(Nc1ccc2c(c1)OCO2)NC1CCN(c2ccnc(Nc3ccc(F)cc3)n2)C1 (centres unmarked) [GSK1379724]	3	21	0	0	0	40	0	8	0	0	–	–	–	–	–	–	–	–	–	–
CS(=O)(=O)c1ccc(-c2nc3n(c2-c2ccncc2)CCC3)cc1 [SKF-105942]	0	26	100	0	0	0	0	28	0	6	–	–	–	–	–	–	–	–	–	–
COc1ccc(Nc2nccc(NCCNC(=O)Nc3ccccc3F)n2)cc1 [GSK1379901]	0	9	5	20	0	12	0	16	0	9	–	–	–	–	–	–	–	–	–	–
Cc1ccc(NC(=O)Nc2cccc(C(F)(F)F)c2)cc1 [GSK955403]	–	–	–	–	–	–	–	–	–	–	19	15	3	0	0	20	0	0	0	0
Fc1cc(Cl)ccc1Nc1ccnc2cc(-c3ccc(CN4CCCCC4)o3)ccc12 [GW560116]	22	2	0	20	0	0	0	5	4	0	–	–	–	–	–	–	–	–	–	–
CC(C)(C)c1ccc(C(=O)Nc2cn3cc(Cl)ccc3n2)cc1	14	18	0	0	6	16	0	0	11	0	–	–	–	–	–	–	–	–	–	–
COc1cccc(NC(=O)NC2CCN(c3ccnc(Nc4ccc(F)cc4)n3)C2)c1 (centres unmarked) [GSK1379721]	14	7	0	14	0	59	0	18	0	0	–	–	–	–	–	–	–	–	–	–
Cl.NC(=O)c1cccc(Nc2nccc(Nc3ccc(Oc4cccc(Cl)c4)c(Cl)c3)n2)c1 [GW659008]	0	7	0	13	0	8	0	24	0	0	–	–	–	–	–	–	–	–	–	–
C[C@@H]1CCCCN1c1cc(-c2ccc3c(N)n[nH]c3c2)nc(N)n1 [GSK2258759]	26	11	0	18	0	4	0	15	0	7	–	–	–	–	–	–	–	–	–	–
O=C(O)COc1ncnc2cc(-c3ccc4[nH]ncc4c3)sc12	24	0	8	0	5	21	0	20	1	0	–	–	–	–	–	–	–	–	–	–
Cn1ccc2ncnc(Oc3ccc(NC(=O)Nc4ccccc4)cc3)c21	0	0	0	0	0	0	0	11	0	0	–	–	–	–	–	–	–	–	–	–
O=C(Nc1n[nH]c2nc(-c3nccs3)c(Br)cc12)C1CCCC1 [SB-742609]	0	19	100	0	0	0	86	60	41	14	–	–	–	–	–	–	–	–	–	–
Cn1cncc1-c1ccc2ncnc(Nc3ccc(OCc4ccccc4)cc3)c2c1 [GW320571]	0	0	0	0	0	10	4	2	0	13	–	–	–	–	–	–	–	–	–	–
Cn1ccc2ncnc(Oc3ccc(Nc4nc5ccccc5[nH]4)cc3)c21	22	0	0	1	0	6	6	0	0	0	–	–	–	–	–	–	–	–	–	–
Cl.c1ccc(-c2n[nH]cc2-c2ccnc(-c3ccc(CN4CCOCC4)cc3)c2)nc1 [GW776245]	19	6	5	8	0	0	0	46	4	0	–	–	–	–	–	–	–	–	–	–
Fc1cc(Cl)ccc1Nc1ccnc2cc(I)ccc12 [GW551191]	0	24	0	0	0	16	0	0	0	0	–	–	–	–	–	–	–	–	–	–
CCn1c(-c2ccccn2)nc2cnccc21 [SB-736398]	0	2	27	0	100	0	0	0	0	3	–	–	–	–	–	–	–	–	–	–

SMILES	%Inh (CAMKK2; [1]) [%]	%Inh (CASK; [1]) [%]	%Inh (CDC2L1; [1]) [%]	%Inh (CDC2L2; [1]) [%]	%Inh (CDC2L5; [1]) [%]	%Inh (CDK11; [1]) [%]	%Inh (CDK2; [1]) [%]	%Inh (CDK3; [1]) [%]	%Inh (CDK4-cyclinD1; [1]) [%]	%Inh (CDK4-cyclinD3; [1]) [%]	%Inh (CAMKK2; 1 µM) [%]	%Inh (CASK; 1 µM) [%]	%Inh (CDC2L1; 1 µM) [%]	%Inh (CDC2L2; 1 µM) [%]	%Inh (CDC2L5; 1 µM) [%]	%Inh (CDK11; 1 µM) [%]	%Inh (CDK2; 1 µM) [%]	%Inh (CDK3; 1 µM) [%]	%Inh (CDK4-cyclinD1; 1 µM) [%]	%Inh (CDK4-cyclinD3; 1 µM) [%]
Cc1ccccc1-n1cnc2c(N)ncnc21 [SKF-97510]	8	0	0	1	0	0	0	0	0	0	–	–	–	–	–	–	–	–	–	–
Nc1nc(-c2nccs2)c(-c2ccnc3ccccc23)s1 [GW693542]	0	0	0	1	0	0	0	7	0	0	–	–	–	–	–	–	–	–	–	–
Cc1ccc(C(=O)Nc2ccc(Nc3ccnc4cc(-c5ccccn5)ccc34)cc2O)cc1.Cl [GW440146]	0	3	0	11	0	0	0	5	16	0	–	–	–	–	–	–	–	–	–	–
CS(=O)(=O)c1ccc(-c2c(-c3ncn[nH]3)sc(N3CCOCC3)c2C#N)cc1	19	0	9	10	0	0	0	17	0	0	–	–	–	–	–	–	–	–	–	–
COc1cccc(-c2cc(-c3c[nH]nc3-c3ccccn3)ccn2)c1 [GW680338]	9	18	0	9	0	10	0	6	58	0	–	–	–	–	–	–	–	–	–	–
CC1=C(C(=O)Nc2cc3cn[nH]c3cc2F)C(c2ccc(C(F)(F)F)cc2)CC(=O)N1 (centres unmarked) [GSK429286]	14	43	0	13	0	7	0	18	0	0	–	–	–	–	–	–	–	–	–	–
Nc1ncnc2[nH]c(-c3ccccc3)nc12 [AH5015]	0	15	0	5	0	0	0	2	0	11	–	–	–	–	–	–	–	–	–	–
COc1cc2ncn(-c3cc(OCC4CCCO4)c(C(N)=O)s3)c2cc1OC (centres unmarked) [GSK204607]	8	0	0	8	0	0	0	0	0	0	–	–	–	–	–	–	–	–	–	–
COc1ccc(CNC(=O)NC2CCN(c3ccnc(Nc4cc(OC)c(OC)c(OC)c4)n3)C2)cc1 (centres unmarked) [GSK1379748]	12	10	0	14	0	2	0	0	6	0	–	–	–	–	–	–	–	–	–	–
Cc1c(O)cccc1Nc1ccnc2ccc(C(F)(F)F)cc12.Cl [GW466413]	3	0	0	0	0	17	0	0	0	0	–	–	–	–	–	–	–	–	–	–
Fc1cccc(COc2nnc(-c3ccc4c(c3)CCO4)o2)c1	0	10	1	0	18	16	0	4	9	0	–	–	–	–	–	–	–	–	–	–
CC(=O)Nc1nc2cnc(Nc3cc(NC(=O)c4cccc(CCC#N)c4)ccc3C)nc2s1	0	10	6	9	36	2	3	0	0	0	–	–	–	–	–	–	–	–	–	–
CC(C)(C)c1ccc(C(=O)Nc2cn3cc(-c4cccnc4)ccc3n2)cc1	18	0	11	17	0	9	3	10	29	0	–	–	–	–	–	–	–	–	–	–
O=C1NC(=O)C(N2CCc3ccccc32)=C1c1ccccc1Cl [SB-373598]	4	0	0	3	0	12	16	0	14	15	–	–	–	–	–	–	–	–	–	–
Cc1cccc(-c2nc(C)cc(Nc3ccncc3)n2)n1 [GSK257997]	12	19	100	17	0	12	0	0	0	0	–	–	–	–	–	–	–	–	–	–
COc1cc2ncnc(Nc3ccc4nc(-c5ccccc5)[nH]c4c3)c2cc1OC.Cl [GW282450]	13	25	0	16	0	0	0	22	0	0	–	–	–	–	–	–	–	–	–	–
CCCc1ccc(S(=O)(=O)NC2CCN(c3ccnc(Nc4ccc(F)cc4)n3)C2)cc1 (centres unmarked) [GSK1379715]	0	4	0	0	98.6	5	0	22	0	0	–	–	–	–	–	–	–	–	–	–
